Pf growth 48h – Primary qHTS for delayed death inhibitors of the malarial parasite plastid, 48 hour incubation; P. falciparum luciferase growth in erythrocytes, 48 h; Potency, µM (titrated, usually from 28.7 µM), most hits filed as inhibitors; 5.9% of 310,000 active; AID 504832, 2011
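Read-out is firefly luciferase luminescence from an integrated reporter in P. falciparum, so falling signal marks reduced parasite growth. Infected erythrocytes were at 2% hematocrit and 0.1% parasitemia (final) in Albumax-supplemented RPMI 1640.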
AMA1-RON2 inh – qHTS for Inhibitors of AMA1-RON; Towards Development of Antimalarial Drug Lead: Primary Screen | AlphaScreen AMA1-biotinylated RON2 peptide binding | Potency, µM (top dose mostly 58.2 µM), most hits filed as inhibitors | 0.2% of 360,000 active | AID 720542, 2013; note: nearly all actives have a fitted effect of over 45% in size
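AMA1 (3D7) with his tag at 25 nM final met compounds first, then biotinylated RON2 peptide at 25 nM; detection used donor plus acceptor beads, 10 µg/mL apiece, read by AlphaScreen after 30 min at room temperature.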
Pf growth 96h – Primary qHTS for delayed death inhibitors of the malarial parasite plastid, 96 hour incubation; 6.9% of 320,000 active; Potency, µM (titrated, usually from 28.7 µM), actives largely listed as inhibitors; P. falciparum luciferase reporter growth, 96 h
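Erythrocytes infected with luciferase-expressing P. falciparum were dispensed at 2% hematocrit and 0.05% parasitemia (final), then incubated with compounds 96 hours at 37 C in 5% CO2. Luminescence after detection reagent addition reported growth.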
SARS PLpro yeast – qHTS of Yeast-based Assay for SARS-CoV PLP; S. cerevisiae expressing SARS-CoV PLpro, growth rescue; Potency, µM (doses to about 32.9 µM), usual class: activators; 0.19% of 330,000 active; calls by dose curve; note: nearly all actives have a fitted effect of over 55% in size
Of the large screens only hits and unclear results are named; the others gave an inactive call. Hits are enriched below; roughly 9.4% of the tested compounds scored in any of these assays. Unless noted, calls come from the whole dose curve; as a rule, active = well fitted curve in the direction sought with a large enough effect; inconclusive = small, poorly fitted or top-dose-only effect, or another doubt; inactive = no such curve, though single readings can be large; an effect the other way counts as inactive or inconclusive.

C=CCn1c(=O)c2ccccc2n2c(SCc3nc(N)nc(Nc4ccccc4C)n3)nnc12	Pf growth 48h 8.3µM, Pf growth 96h inconclusive
COc1cccc2c1C(=O)c1c(O)c3c(c(O)c1C2=O)CC(O)(C(C)=O)CC3OC1CC(O)C(O)C(C)O1 (centres undefined)	none (no result: Pf growth 48h, Pf growth 96h, SARS PLpro yeast)
O=C1C2C3C=CC([C@@H]2C(=O)N1c1nccs1)C31CC1 (some centres undefined)	none
c1cc(Nc2ncnc3sc4c(c23)CCC4)ccn1	Pf growth 48h 1.7µM
CCOc1ccc(-c2[nH]ncc2Oc2ccccc2OCC)c(O)c1	Pf growth 48h 5.9µM, Pf growth 96h inconclusive
COCCCn1c(C2CCCCC2)nc2oc3cc(OC)ccc3c(=O)c2c1=O	Pf growth 48h inconclusive, Pf growth 96h 0.93µM
CC1CCN(CCCNC(=O)CN2C(=O)CSc3ccc(S(=O)(=O)N4CCC(C)CC4)cc32)CC1	Pf growth 48h inconclusive
Clc1cccc(C2CCN(Cc3nc(COc4ccccc4)no3)C2)c1 (centres undefined)	Pf growth 96h inconclusive
Cc1ccc2nc(N(CCN(C)C)C(=O)c3ccc4ccccc4c3)sc2c1	none
COc1cccc2c1C(=O)c1c(O)c3c(c(O)c1C2=O)C[C@](O)(C(C)=O)C[C@H]3O[C@@H]1C[C@@H](N)[C@@H](O)[C@@H](C)O1	Pf growth 48h 0.93µM, Pf growth 96h 1.2µM (no result: SARS PLpro yeast)
COc1ccc(C(OCC(O)CNCCc2ccccc2)c2ccc(OC)cc2)cc1 (centres undefined)	Pf growth 48h 9.3µM, Pf growth 96h 4.1µM
COc1ccc(-c2cn[nH]c2-c2ccc(O)cc2O)cc1OC	Pf growth 48h inconclusive, Pf growth 96h 9.3µM
CCOc1ccc(NC(=O)CN(c2ccc([N+](=O)[O-])cc2)S(=O)(=O)c2ccccc2)cc1	none
O=C1CN(C(=O)COc2cccc(F)c2)c2ccccc2N1	Pf growth 96h inconclusive (no result: AMA1-RON2 inh)
COc1cc(/C=N/NC(=O)c2cccc(S(=O)(=O)N3CCOCC3)c2)cc(OC)c1O	none
OC(CNCc1ccc2c(c1)OCO2)COc1ccc(F)cc1 (centres undefined)	none
CCOC(=O)N/N=C(\C)c1ccc(Oc2ncccn2)cc1	none
C/C=C/c1ccc(OCC(O)CNCCc2ccc(OC)cc2)c(OC)c1 (centres undefined)	Pf growth 48h inconclusive, Pf growth 96h inconclusive
O=C(Cn1c(=O)n(CC(=O)N2CCCCC2)c(=O)c2sccc21)NCc1ccccc1	Pf growth 96h inconclusive
Cc1cc(O)c(CN2CC=C(c3ccccc3)CC2)cc1C(C)C	Pf growth 48h 0.29µM, Pf growth 96h 0.26µM
CC#CCCC(=O)N1C=Cc2ccccc2C1C#N (centres undefined)	Pf growth 48h 2.3µM
Cc1ccc(-c2cc[n+](Cc3ccccc3)cc2)cc1	Pf growth 48h 0.93µM
Cc1ccc(C(OCC(O)CNCc2ccc(F)cc2)c2ccccc2)cc1 (centres undefined)	Pf growth 96h 4.7µM (no result: Pf growth 48h)
OC(CN1CC=C(c2ccccc2)CC1)c1ccccc1 (centres undefined)	Pf growth 48h inconclusive, Pf growth 96h inconclusive
c1ccc(OCc2noc(CN3CC[C@@H]4CCCC[C@H]4C3)n2)cc1	Pf growth 96h 13µM
CC(=O)Nc1ccc(NC(=O)CN(c2ccc([N+](=O)[O-])cc2)S(=O)(=O)c2ccccc2)cc1	Pf growth 96h 2.9µM
Cc1ccccc1Nc1c(-c2ccc(N3CCOCC3)cc2)nc2ncccn12	none
Cc1nc2ccccc2n1C1CCN(CC(=O)Nc2ccccc2Br)CC1	Pf growth 48h 12µM
Cc1c(C(=O)O)oc2ccc3c(c12)C(O)CC(C)(C)O3 (centres undefined)	Pf growth 96h 4.7µM
COc1ccc(S(=O)(=O)NCCSCc2ccco2)cc1C	none (no result: Pf growth 48h, Pf growth 96h, SARS PLpro yeast)
CC(=O)c1cccc(NC(=O)NCc2ccc3c(c2)OCO3)c1	Pf growth 96h 3.7µM, SARS PLpro yeast inconclusive
c1ccc(C[n+]2ccccc2)cc1	Pf growth 48h inconclusive, Pf growth 96h inconclusive
CCOc1ccc(-c2[nH]ncc2Oc2ccccc2OC)c(O)c1	Pf growth 48h 8.3µM (no result: Pf growth 96h)
O=C(Nc1cccc(-c2cccc(Cl)c2)c1)C1CCN(Cc2ccccn2)CC1	Pf growth 48h inconclusive
O=C(CN1CCN(c2ccccn2)CC1)Nc1cc(C(F)(F)F)ccc1Cl	Pf growth 48h 9.3µM (no result: Pf growth 96h)
O=C(CNC(=O)c1ccccc1)OCC(=O)c1cccs1	none
COc1ccc2c(=O)c3c(=O)n(Cc4ccco4)c(C4CCCCC4)nc3oc2c1	Pf growth 48h inconclusive, Pf growth 96h inconclusive (no result: AMA1-RON2 inh)
O=C1CN(C(=O)COc2ccc(Cl)c(Cl)c2)c2ccccc2N1	Pf growth 48h 13µM, Pf growth 96h 3.3µM
Cn1c2ccccc2c2nnc(SCc3nnc(-c4ccccc4)o3)nc21	Pf growth 96h 4.1µM (no result: AMA1-RON2 inh)
O=C(Nc1c(C(=O)N2CCOCC2)oc2ccccc12)c1cccc([N+](=O)[O-])c1	Pf growth 96h 13µM
CCOc1ccc(NC(=O)C(=O)NCCN2CCN(C(=O)c3ccc(C)cc3)CC2)cc1	Pf growth 96h inconclusive
CC(C)(C)C(=O)Oc1cc(N)n(S(=O)(=O)c2ccc(F)cc2)n1	Pf growth 96h inconclusive
Cc1ccc(C)c(S(=O)(=O)Nc2cc3c4c(c2)CCN4C(=O)CC3)c1	Pf growth 48h inconclusive, Pf growth 96h inconclusive
CS(=O)(=O)c1ccc(C(=O)NNC(=O)c2cc(-c3ccccc3)n[nH]2)cc1	none (no result: Pf growth 48h, Pf growth 96h)
COCCNC(=S)N(CCc1c(C)[nH]c2ccc(F)cc12)Cc1ccco1	Pf growth 48h inconclusive
COc1ccc(/C(C)=N/NC(=O)c2ccc(CSc3cccc4cccnc34)cc2)cc1OC	Pf growth 48h inconclusive, Pf growth 96h inconclusive
COc1ccccc1OCCC(=O)NCc1ccc2c(c1)OCO2	none
Cn1c2ccccc2c2cc(C(=O)OCC(=O)N3CC(=O)Nc4ccccc43)sc21	Pf growth 48h 4.1µM
COc1cccc(CNCC(=O)Nc2ccc(N3CCOCC3)cc2)c1	none
CCOC(=O)c1c(NC(=O)CSc2nc3ccccc3c(=O)n2-c2ccc(F)cc2)sc(C(C)=O)c1C	Pf growth 48h 4.1µM, Pf growth 96h 3.3µM, SARS PLpro yeast inconclusive
O=C(NC1=NCCS1)c1cc2ccccc2o1	none
COCc1ccc(CN2CCC(C(=O)Nc3cccc(-c4cccc(Cl)c4)c3)CC2)o1	Pf growth 48h 13µM, AMA1-RON2 inh inconclusive, Pf growth 96h inconclusive
Cc1ccc(S(N)(=O)=O)cc1	none
CC(N=C1NC(C)(C)Cc2ccccc21)C(=O)O (centres undefined)	none
CC1(C)C(C(=O)O)N2C(=O)C(NC(=O)Cc3ccccc3)C2S1=O (centres undefined)	none
